Consider 1 sequence from PMC7862700, “An all-to-all approach to the identification of sequence-specific readers for epigenetic DNA modifications on cytosine”.

Assay in all cases: DAPPL (digital affinity profiling via proximity ligation, sequencing); 10 mM Tris-HCl pH 7.5, 50 mM NaCl, 1 mM DTT, 4% glycerol, room temperature, 30 min; GST-TFs on glutathione beads, 16-mer random dsDNA library, 0.1% formaldehyde crosslink after washing; high values mean tight binding
Experiment [1] addresses T1, FLI1 (Homo sapiens, UniProt Q01543 1-452).
T1 sequence: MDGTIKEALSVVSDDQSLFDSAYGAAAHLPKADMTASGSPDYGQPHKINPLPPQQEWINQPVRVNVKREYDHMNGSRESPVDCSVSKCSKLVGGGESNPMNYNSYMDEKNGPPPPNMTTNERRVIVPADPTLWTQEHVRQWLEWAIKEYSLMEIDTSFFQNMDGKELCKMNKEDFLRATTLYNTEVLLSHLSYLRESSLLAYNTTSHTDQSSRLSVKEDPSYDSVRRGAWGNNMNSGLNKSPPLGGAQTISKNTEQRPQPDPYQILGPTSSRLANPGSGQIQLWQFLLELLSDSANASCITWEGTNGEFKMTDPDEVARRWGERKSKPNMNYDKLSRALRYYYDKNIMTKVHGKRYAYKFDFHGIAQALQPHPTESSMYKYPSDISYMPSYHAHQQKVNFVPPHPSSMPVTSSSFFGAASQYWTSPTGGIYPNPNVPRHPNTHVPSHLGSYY
The note with it: protein: recombinant; tags: N-terminal GST; dsDNA, one strand shown. In a few lines:
(§1)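 Binding signal is each hexamer's read frequency for a factor divided by its frequency in the tag-only sample. The factors were GST-fused human transcription factors from yeast, captured on glutathione beads, DNA-barcoded and pooled with that sample. Pools were incubated with 200 nmole of a random double-stranded 16-mer DNA library in Tris/NaCl/DTT/glycerol buffer at room temperature for 30 min, then washed, crosslinked with 0.1% formaldehyde, proximity-ligated with BsaI/T4 ligase (1 h, 37 °C), PCR-amplified and sequenced on an Illumina NextSeq500.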

Experiment [2] has as its target T2, ELK1 (Homo sapiens, UniProt P19419 1-428).
T2 sequence: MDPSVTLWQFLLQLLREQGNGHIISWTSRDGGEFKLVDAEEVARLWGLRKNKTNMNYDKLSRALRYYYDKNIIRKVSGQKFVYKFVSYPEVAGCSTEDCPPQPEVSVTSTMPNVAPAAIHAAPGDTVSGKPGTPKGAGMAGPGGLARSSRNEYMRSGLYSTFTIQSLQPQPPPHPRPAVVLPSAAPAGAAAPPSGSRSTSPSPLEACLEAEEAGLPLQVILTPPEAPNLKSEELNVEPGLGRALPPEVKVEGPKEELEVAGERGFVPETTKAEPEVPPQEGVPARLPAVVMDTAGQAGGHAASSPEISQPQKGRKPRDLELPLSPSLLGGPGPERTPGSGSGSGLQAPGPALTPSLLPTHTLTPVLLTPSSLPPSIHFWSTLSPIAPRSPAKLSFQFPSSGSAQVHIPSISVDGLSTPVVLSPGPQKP
The settings on record: protein: recombinant; tags: N-terminal GST; dsDNA, one strand shown. The essentials: as §1

The target in experiment [3] is T3, GABPA (Homo sapiens, UniProt Q06546 1-454).
T3 sequence: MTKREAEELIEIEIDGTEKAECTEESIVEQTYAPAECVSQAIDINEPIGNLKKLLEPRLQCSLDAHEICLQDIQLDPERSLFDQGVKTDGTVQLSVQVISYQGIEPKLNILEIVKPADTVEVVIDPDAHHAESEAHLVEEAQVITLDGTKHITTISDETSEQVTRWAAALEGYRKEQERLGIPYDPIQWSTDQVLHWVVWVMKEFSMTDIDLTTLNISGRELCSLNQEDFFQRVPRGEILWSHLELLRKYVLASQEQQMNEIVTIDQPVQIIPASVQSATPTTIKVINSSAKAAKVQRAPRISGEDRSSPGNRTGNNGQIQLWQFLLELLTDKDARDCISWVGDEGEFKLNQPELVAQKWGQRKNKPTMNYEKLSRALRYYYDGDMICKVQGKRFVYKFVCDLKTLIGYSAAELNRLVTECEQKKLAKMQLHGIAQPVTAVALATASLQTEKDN
The note with it: protein: recombinant; tags: N-terminal GST; dsDNA, one strand shown. In a few lines: as §1

Experiment [4] has as its target T4, ERG (Homo sapiens, UniProt P11308 1-479).
T4 sequence: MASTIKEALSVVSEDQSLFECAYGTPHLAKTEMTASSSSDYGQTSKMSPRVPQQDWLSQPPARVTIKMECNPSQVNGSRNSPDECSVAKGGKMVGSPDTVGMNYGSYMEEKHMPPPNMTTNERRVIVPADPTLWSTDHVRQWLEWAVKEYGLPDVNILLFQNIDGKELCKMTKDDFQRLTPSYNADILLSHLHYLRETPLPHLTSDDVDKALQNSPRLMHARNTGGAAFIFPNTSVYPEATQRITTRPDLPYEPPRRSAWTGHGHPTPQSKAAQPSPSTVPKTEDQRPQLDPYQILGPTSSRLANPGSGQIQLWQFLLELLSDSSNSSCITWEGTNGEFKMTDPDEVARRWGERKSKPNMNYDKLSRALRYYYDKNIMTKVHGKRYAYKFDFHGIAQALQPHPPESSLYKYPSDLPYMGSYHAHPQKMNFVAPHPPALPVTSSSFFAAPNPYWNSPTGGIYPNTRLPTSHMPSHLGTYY
The note with it: protein: recombinant; tags: N-terminal GST; dsDNA, one strand shown. In a few lines:
as §1

Experiment [5] has as its target ELF1 (Homo sapiens, UniProt P32519 1-619). The note with it: protein: recombinant; tags: N-terminal GST; dsDNA, one strand shown. The essentials: as §1
Experiment [6] has as its target T5, EHF (Homo sapiens, UniProt Q9NZC4 1-300).
T5 sequence: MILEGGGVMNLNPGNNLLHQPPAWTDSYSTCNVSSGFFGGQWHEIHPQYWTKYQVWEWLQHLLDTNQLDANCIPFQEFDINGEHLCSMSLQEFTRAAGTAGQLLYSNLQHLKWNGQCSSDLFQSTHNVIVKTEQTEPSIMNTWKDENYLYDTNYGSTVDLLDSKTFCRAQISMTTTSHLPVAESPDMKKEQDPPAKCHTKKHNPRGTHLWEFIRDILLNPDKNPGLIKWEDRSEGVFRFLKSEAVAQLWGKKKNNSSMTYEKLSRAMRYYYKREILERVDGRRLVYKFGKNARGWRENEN
The note with it: protein: recombinant; tags: N-terminal GST; dsDNA, one strand shown. In a few lines:
as §1

For experiment [7], the target named is SPI1 (Homo sapiens, UniProt P17947 1-270). The note with it: protein: recombinant; tags: N-terminal GST; dsDNA, one strand shown. In a few lines: as §1
Experiment [8] has as its target SPIB (Homo sapiens, UniProt Q01892 1-262). The settings on record: protein: recombinant; tags: N-terminal GST; dsDNA, one strand shown. In a few lines: as §1
For experiment [9], the target named is T6, ELK3 (Homo sapiens, UniProt P41970 1-407).
T6 sequence: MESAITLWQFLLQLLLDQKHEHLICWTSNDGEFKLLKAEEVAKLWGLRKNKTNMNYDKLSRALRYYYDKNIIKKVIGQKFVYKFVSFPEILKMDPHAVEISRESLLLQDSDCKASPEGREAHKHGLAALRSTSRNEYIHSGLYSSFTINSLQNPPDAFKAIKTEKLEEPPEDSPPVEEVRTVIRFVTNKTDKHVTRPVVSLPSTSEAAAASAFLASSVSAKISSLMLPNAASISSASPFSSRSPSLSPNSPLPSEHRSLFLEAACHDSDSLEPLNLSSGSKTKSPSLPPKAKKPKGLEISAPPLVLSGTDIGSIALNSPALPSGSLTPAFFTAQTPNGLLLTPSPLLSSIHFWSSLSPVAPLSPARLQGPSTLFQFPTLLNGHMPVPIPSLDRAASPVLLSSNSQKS
The note with it: protein: recombinant; tags: N-terminal GST; dsDNA, one strand shown. The essentials: as §1

The target of experiment [10] is T7, FEV (Homo sapiens, UniProt Q99581 1-238).
T7 sequence: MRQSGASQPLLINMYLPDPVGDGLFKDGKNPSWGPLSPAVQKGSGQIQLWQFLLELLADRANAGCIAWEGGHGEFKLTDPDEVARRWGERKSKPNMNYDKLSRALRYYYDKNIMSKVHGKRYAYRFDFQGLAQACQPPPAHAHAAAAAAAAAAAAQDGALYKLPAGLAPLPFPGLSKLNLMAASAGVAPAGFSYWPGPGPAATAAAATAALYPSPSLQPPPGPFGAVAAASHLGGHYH
The settings on record: protein: recombinant; tags: N-terminal GST; dsDNA, one strand shown. The essentials: as §1

Experiment [11] concerns the target ETV5 (Homo sapiens, UniProt P41161 1-510). The note with it: protein: recombinant; tags: N-terminal GST; dsDNA, one strand shown. The essentials: as §1
Experiment [12] deals with HSF1 (Homo sapiens, UniProt Q00613 1-529). The settings on record: protein: recombinant; tags: N-terminal GST; chain copies: 3; dsDNA, one strand shown. The essentials:
as §1

The target in experiment [13] is T8, SPIC (Homo sapiens, UniProt Q8N5J4 1-248).
T8 sequence: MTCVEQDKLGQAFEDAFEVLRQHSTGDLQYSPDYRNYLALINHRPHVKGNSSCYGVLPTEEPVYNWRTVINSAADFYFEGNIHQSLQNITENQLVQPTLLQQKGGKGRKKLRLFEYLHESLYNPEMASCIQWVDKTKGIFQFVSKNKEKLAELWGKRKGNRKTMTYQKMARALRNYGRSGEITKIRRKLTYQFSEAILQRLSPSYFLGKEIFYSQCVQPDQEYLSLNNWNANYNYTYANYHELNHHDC
The note with it: protein: recombinant; tags: N-terminal GST; dsDNA, one strand shown. The essentials: as §1

For experiment [14], the target named is ELF4 (Homo sapiens, UniProt Q99607 1-663). The note with it: protein: recombinant; tags: N-terminal GST; dsDNA, one strand shown. The essentials: as §1
Chain of ELF4 (Q99607 whole entry): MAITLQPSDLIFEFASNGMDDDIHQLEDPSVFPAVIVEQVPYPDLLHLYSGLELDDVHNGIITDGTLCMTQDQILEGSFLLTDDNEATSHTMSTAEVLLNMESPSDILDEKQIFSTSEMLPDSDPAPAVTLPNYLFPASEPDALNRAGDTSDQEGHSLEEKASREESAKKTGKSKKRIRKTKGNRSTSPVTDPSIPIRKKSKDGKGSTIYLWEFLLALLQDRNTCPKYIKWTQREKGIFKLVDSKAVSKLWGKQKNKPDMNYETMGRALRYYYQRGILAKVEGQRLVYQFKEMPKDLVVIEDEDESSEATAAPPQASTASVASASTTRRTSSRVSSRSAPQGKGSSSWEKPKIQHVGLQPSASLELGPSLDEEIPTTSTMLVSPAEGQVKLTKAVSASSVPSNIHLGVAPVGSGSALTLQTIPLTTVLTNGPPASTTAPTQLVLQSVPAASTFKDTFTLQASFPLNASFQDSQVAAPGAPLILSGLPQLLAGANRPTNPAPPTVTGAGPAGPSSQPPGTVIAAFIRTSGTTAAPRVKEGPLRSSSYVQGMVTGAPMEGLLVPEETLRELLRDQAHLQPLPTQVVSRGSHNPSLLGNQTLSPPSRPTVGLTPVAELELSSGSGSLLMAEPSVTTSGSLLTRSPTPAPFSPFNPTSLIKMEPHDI
For experiment [15], the target named is T9, ELK4 (Homo sapiens, UniProt P28324-2 1-405).
T9 sequence: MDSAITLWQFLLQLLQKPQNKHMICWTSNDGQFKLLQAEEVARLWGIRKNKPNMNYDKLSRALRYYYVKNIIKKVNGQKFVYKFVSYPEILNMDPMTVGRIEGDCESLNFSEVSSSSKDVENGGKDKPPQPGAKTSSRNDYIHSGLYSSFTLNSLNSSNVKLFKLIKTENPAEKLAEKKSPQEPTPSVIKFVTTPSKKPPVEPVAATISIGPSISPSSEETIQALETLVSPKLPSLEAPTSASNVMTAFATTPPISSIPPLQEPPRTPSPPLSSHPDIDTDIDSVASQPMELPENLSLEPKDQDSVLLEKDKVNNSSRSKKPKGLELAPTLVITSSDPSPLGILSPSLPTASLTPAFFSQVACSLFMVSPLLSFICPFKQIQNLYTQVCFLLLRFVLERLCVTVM
The settings on record: protein: recombinant; tags: N-terminal GST; dsDNA, one strand shown. The essentials:
as §1

In experiment [16] the target is T10, ETV2 (Homo sapiens, UniProt O00321 1-342).
T10 sequence: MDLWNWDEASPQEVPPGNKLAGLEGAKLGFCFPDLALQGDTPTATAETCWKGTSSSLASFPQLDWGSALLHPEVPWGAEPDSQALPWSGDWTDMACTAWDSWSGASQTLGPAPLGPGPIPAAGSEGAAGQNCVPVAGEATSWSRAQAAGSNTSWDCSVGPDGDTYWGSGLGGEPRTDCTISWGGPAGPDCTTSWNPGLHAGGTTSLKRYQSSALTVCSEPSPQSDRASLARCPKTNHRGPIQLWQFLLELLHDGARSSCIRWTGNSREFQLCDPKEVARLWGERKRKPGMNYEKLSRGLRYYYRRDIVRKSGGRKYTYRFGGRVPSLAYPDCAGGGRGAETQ
The settings on record: protein: recombinant; tags: N-terminal GST; dsDNA, one strand shown. In a few lines:
as §1

Experiment [17] has as its target T11, ELF3 (Homo sapiens, UniProt P78545 1-371).
T11 sequence: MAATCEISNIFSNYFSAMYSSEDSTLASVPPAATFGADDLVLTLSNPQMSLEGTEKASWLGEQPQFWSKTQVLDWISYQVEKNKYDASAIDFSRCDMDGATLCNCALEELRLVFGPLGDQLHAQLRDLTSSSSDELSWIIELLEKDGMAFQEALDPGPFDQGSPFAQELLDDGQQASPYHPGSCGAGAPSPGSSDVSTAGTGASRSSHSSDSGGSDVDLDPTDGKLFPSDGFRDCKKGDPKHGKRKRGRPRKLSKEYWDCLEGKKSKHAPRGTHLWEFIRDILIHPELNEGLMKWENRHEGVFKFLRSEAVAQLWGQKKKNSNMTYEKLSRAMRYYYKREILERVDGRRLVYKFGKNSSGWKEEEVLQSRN
The settings on record: protein: recombinant; tags: N-terminal GST; dsDNA, one strand shown. In a few lines: as §1

Experiment [18] has as its target CRX (Homo sapiens, UniProt O43186 1-299). The settings on record: protein: recombinant; tags: N-terminal GST; dsDNA, one strand shown. In a few lines: as §1
Experiment [19] addresses ETV1 (Homo sapiens, UniProt P50549 1-477). The note with it: protein: recombinant; tags: N-terminal GST; dsDNA, one strand shown. In a few lines:
as §1

Chain of ELF1 (P32519 whole entry): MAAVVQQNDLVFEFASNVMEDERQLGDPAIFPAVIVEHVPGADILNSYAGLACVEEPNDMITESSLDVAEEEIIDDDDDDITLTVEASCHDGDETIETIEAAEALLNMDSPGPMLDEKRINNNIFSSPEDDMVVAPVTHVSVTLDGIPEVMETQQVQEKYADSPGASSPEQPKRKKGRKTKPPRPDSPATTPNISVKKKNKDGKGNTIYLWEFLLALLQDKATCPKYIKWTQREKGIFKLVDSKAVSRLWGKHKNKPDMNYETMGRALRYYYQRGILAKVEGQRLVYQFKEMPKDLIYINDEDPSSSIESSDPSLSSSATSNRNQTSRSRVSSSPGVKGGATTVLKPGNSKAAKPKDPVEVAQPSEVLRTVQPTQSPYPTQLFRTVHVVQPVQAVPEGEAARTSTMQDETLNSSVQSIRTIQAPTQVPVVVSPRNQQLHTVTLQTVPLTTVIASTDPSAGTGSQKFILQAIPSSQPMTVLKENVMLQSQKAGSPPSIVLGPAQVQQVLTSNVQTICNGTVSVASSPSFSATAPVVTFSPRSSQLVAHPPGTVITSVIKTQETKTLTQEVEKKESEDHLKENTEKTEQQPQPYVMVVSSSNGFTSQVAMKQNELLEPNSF
Chain of HSF1 (Q00613 whole entry): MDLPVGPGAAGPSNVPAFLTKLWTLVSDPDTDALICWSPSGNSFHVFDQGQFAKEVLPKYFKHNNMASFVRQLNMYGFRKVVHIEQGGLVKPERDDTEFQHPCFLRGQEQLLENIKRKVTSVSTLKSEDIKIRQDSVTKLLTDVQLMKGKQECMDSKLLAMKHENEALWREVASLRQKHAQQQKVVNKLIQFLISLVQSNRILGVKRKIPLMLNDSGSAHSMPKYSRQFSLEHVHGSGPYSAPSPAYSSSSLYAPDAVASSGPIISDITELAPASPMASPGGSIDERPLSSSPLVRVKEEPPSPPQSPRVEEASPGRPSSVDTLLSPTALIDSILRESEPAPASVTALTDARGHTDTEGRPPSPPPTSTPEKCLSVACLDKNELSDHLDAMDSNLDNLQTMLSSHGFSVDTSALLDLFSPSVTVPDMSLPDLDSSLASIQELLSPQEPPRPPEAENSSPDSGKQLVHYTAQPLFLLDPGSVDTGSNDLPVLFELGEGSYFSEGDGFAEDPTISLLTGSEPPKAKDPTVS
Chain of SPIB (Q01892 whole entry): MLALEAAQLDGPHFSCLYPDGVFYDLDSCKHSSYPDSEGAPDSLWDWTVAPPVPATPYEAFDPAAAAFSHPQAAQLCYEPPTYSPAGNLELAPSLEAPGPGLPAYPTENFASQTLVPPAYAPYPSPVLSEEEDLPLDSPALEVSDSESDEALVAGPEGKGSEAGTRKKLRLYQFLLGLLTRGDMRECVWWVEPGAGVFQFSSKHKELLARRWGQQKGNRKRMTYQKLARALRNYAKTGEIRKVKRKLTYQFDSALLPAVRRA
Chain of ETV5 (P41161 whole entry): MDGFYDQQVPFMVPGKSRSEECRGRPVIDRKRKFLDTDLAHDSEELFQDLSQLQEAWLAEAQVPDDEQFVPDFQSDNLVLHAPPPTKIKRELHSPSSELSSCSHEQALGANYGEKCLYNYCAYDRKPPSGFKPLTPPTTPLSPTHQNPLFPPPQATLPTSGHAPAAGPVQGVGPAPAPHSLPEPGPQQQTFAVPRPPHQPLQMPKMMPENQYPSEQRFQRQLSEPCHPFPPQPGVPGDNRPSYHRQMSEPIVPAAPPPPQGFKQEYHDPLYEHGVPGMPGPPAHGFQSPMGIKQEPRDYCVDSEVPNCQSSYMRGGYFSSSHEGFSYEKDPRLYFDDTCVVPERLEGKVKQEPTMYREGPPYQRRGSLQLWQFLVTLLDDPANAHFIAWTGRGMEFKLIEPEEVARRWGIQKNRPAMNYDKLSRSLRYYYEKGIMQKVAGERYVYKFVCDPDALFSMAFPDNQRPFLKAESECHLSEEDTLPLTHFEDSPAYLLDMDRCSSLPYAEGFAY
Chain of CRX (O43186 whole entry): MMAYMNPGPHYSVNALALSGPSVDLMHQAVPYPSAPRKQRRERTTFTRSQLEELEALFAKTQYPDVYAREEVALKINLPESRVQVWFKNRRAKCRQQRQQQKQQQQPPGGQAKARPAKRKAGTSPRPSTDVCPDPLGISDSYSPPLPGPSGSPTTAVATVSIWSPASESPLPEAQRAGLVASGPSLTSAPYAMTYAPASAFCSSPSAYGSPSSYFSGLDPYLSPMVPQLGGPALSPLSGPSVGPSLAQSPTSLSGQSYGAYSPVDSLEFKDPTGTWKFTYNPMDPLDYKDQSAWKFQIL
Chain of ETV1 (P50549 whole entry): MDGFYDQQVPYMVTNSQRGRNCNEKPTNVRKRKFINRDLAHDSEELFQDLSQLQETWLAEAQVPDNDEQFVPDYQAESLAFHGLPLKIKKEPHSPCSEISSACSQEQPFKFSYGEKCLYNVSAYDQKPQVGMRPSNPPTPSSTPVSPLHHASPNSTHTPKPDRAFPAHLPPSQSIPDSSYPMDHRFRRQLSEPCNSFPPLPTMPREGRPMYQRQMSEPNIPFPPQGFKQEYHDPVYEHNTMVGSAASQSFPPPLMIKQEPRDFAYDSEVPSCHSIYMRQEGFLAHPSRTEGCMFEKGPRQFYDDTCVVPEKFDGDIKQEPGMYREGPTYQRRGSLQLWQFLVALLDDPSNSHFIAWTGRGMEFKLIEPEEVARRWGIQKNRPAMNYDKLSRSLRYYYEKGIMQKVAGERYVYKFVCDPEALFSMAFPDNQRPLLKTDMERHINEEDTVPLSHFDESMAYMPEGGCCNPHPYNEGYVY

Turning to CGCCTA, the binding signal was 1.17 fold enrichment (6-mer frequency, TF over GST control) in [1]; 1.19 fold enrichment (6-mer frequency, TF over GST control) in experiment [2]; 1.15 fold enrichment (6-mer frequency, TF over GST control) in experiment [3]; 1.14 fold enrichment (6-mer frequency, TF over GST control) in [4]; 1.16 fold enrichment (6-mer frequency, TF over GST control) in [5]; 1.23 fold enrichment (6-mer frequency, TF over GST control) in [6]. Moreover, the binding signal in experiment [7] was 1.13 fold enrichment (6-mer frequency, TF over GST control); in experiment [8], 1.22 fold enrichment (6-mer frequency, TF over GST control); in experiment [9], 1.24 fold enrichment (6-mer frequency, TF over GST control); in experiment [10], 1.11 fold enrichment (6-mer frequency, TF over GST control); in experiment [11], 1.18 fold enrichment (6-mer frequency, TF over GST control); in [12] it was 1.15 fold enrichment (6-mer frequency, TF over GST control). The binding signal in experiment [13] was 1.36 fold enrichment (6-mer frequency, TF over GST control); in experiment [14], 1.12 fold enrichment (6-mer frequency, TF over GST control); in [15], 1.28 fold enrichment (6-mer frequency, TF over GST control); in experiment [16] it was 1.13 fold enrichment (6-mer frequency, TF over GST control); in experiment [17], 1.06 fold enrichment (6-mer frequency, TF over GST control); in experiment [18] it was 1.18 fold enrichment (6-mer frequency, TF over GST control). The binding signal in experiment [19] was 1.12 fold enrichment (6-mer frequency, TF over GST control).
